Results: PubChem BioAssay (NCI)
The panel holds about 83,000 compounds, 20% with a hit somewhere; the sample as a whole holds those more often.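 The endpoint reported here, percent growth, reads 100 for growth as untreated, 0 for no net growth and -100 for all cells dead.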 Values without a mark were called inactive. Calls of active or inactive are those of the source. How the source made its calls: active means growth percent below 10; inactive means the rest.

Columns and labels:
Experiment in all cases: NCI-60 one-dose screen, 48 h (100 = growth as untreated, 0 = no growth, -100 = all killed)
Settings in all cases: 10 µM unless noted
MALME-3M melanoma = test system: MALME-3M melanoma
MDA-MB-231 breast = test system: MDA-MB-231 breast
RXF 393 renal = test system: RXF 393 renal
SF-268 CNS = test system: SF-268 CNS
SF-295 CNS = test system: SF-295 CNS
SF-539 CNS = test system: SF-539 CNS
UACC-257 melanoma = test system: UACC-257 melanoma
M14 melanoma = test system: M14 melanoma
HCT-15 colon = test system: HCT-15 colon
HT29 colon = test system: HT29 colon
SNB-75 CNS = test system: SNB-75 CNS
SNB-19 CNS = test system: SNB-19 CNS
U251 CNS = test system: U251 CNS
PC-3 prostate = test system: PC-3 prostate
SK-MEL-5 melanoma = test system: SK-MEL-5 melanoma
UACC-62 melanoma = test system: UACC-62 melanoma
LOX IMVI melanoma = test system: LOX IMVI melanoma
SK-MEL-28 melanoma = test system: SK-MEL-28 melanoma
SK-MEL-2 melanoma = test system: SK-MEL-2 melanoma
K-562 leukemia = test system: K-562 leukemia

SMILES	growth (MALME-3M melanoma) [%]	growth (MDA-MB-231 breast) [%]	growth (RXF 393 renal)	growth (SF-268 CNS) [%]	growth (SF-295 CNS) [%]	growth (SF-539 CNS) [%]	growth (UACC-257 melanoma)	growth (M14 melanoma) [%]	growth (HCT-15 colon) [%]	growth (HT29 colon) [%]	growth (SNB-75 CNS)	growth (SNB-19 CNS) [%]	growth (U251 CNS)	growth (PC-3 prostate) [%]	growth (SK-MEL-5 melanoma) [%]	growth (UACC-62 melanoma) [%]	growth (LOX IMVI melanoma) [%]	growth (SK-MEL-28 melanoma) [%]	growth (SK-MEL-2 melanoma) [%]	growth (K-562 leukemia)
CCOC(=O)c1c(Nc2ccccc2)nn2c(-c3ccco3)c(C#N)cnc12	94.9	80	82.1%	80.5	76.7	42	112%	107	91.5	100	30.5%	78.3	109%	86.4	91.3	91	81.4	90.6	90.3	–
CCOC(=O)c1c(Nc2ccccc2)nn2c(N)c(C#N)c(-c3ccc(OC)cc3)nc12	61.1	78.1	46%	61.9	42.8	52.1	95.4%	78.6	84.6	76.7	-15.3% (active)	76.5	71.3%	66.1	87.4	80.4	71	78.4	89.2	–
NS(=O)(=O)c1cccc(Nc2nc(SCC(=O)c3ccc(Br)cc3)nc3ccccc23)c1	54.7	64.5	24.5%	32.8	17.4	72	96.1%	80.2	67.4	90.2	10.9%	35.3	59.7%	36.5	58.7	–	–	84.4	89.9	44.7%
Cc1cc(C(=O)Nc2sc3c(c2C(N)=O)CCC(=O)C3)ccc1OCCN1CCCCC1	102	101	112%	99.4	113	94.2	107%	108	83.3	96.2	95.2%	102	96.8%	88.6	–	100	–	115	106	53.2%
Cc1ccc2c(n1)C(=O)C(Cl)=C(Nc1cccc(C(C)C)c1)C2=O	83.8	45.8	73.1%	80.9	70.1	80.7	1.85% (active)	44.7	32.4	97	68.6%	71.7	60.3%	57.9	–	87.1	–	63.1	47.2	3.49% (active)
CO/N=C1\CCc2c(sc(NC(=O)c3cccc(C(F)(F)F)c3)c2C(N)=O)C1	29.4	37.7	-6% (active)	51.8	30.8	34.2	66%	47.7	64.6	51.2	-58.4% (active)	27.7	3.28% (active)	64.8	–	76.8	–	60.3	63.9	70.1%
COc1ccc(C(=O)c2cc(C(=O)/C=C/c3c(Cl)cccc3Cl)c3cc(C)ccn23)cc1	97.1	96.9	108%	98	101	94.6	102%	99.5	99.9	103	76.7%	98.8	100%	91.3	–	94	–	108	101	94.2%
CC1=C(C)C(=O)C(Nc2ccccc2)=C(Cl)C1=O	108	15.4	96.8%	95.4	102	95.4	90.3%	95.9	94.2	99.1	65.4%	88.8	84.3%	73.9	–	90.3	–	106	85.5	15.9%
